Source: the supplement of paper PMC6555819

Tested on: PXR homodimer (NR concentration 270 nM)
Experiment: PBM binding z-score (relative to random genomic background probes); higher = stronger binding; sequences stand for … in GC…GCGATTGACAGCGTAGAATGAAGG
How it was run: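 Binding z-scores were set against random background probes. The data came from custom Agilent 4×180K protein-binding microarrays carrying double-stranded probes with 34-nt variable regions, incubated 1 h with ligand-free nuclear receptor dimers. Partner-specific antibodies detected binding, and scanned fluorescence was regression-normalized.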

Sequence | PBM binding z-score
CGAACGAAGGCATGAGTTGATAGCAAATGCCGAT | -0.461
AGTCAAAGTTCAACTAGGTAACGTAAGATATGCT | 3.96
CCTTCCGGGTCACGAGGTTATAGCACGACGAGCG | 0.436
CCTACTGGGCCCAGGTCATTGATCAGTCAAAGCA | 0.241
CTACCAAGGTGAACAAGGTAGTTGATTACTATTC | -0.0276
TCTATAAGTTGATTAGGGCAACCGAAACAGCGGA | 0.561
CCTAGCAGGCCAATATGGGTCACTCAAGGCTTGA | -0.649
GCTCGGAGGCCAAGGTCAGAGCTTTGTCCGTAGA | -0.446
GCTATTAGATGAAAGGGCAACCGAATGATTCTCG | -0.122
CCCACTGGGCCATCAGGTCATTGATATCAACGTT | 0.893
ACAGACAGGTGATGAAGGAAACTCAGGCTATCAT | 0.0696
ACTAGTTGGTCAGCTGAGGTCACGCACAATTCGG | 1.08
ATCTCTAGGTAACAAGTTCAGTTAAAGAGAGGAC | 1.75
CGTCAAAGTTCAACTAAGGTAACGTAAAGCACGC | 3.56
CCTAGCAGGCCAGGGCCACTCAAGCATTTCGCTT | -0.775
CCTACTGGGCCATCAGGTCTTTGATATCAACGTT | -0.181
AGTCAAAGTTCATCTAGGTAACGTCAGATATGCT | 7.19
ACTAGCAGGCCAAGGGTCACTCATGATTAGTCCG | -0.0152
TCATATAGGTAAAGGTGAAAGTTGAACGATATGA | 0.333
TGAATGAGTTTAAAGATCAGGGAACGTGGCGTCG | 0.782
CGTCCACGGTCAATGCTAGGTCAGTGAAAGCATT | -0.388
CAAACTCGGTCACCGGAAGGTCAAAGTCCGCATG | 1.84
